This is an account of results in PubChem BioAssay AID602289 (National Center for Advancing Translational Sciences (NCATS), 2012).

As usually defined, the inhibition is the change of the read-out against control, counted positive when it falls.

About 40 (2%) of roughly 2,400 compounds were called active. Inconclusive results (about 1%) are left out. The sample holds actives, similar compounds and a random draw of the others, so the mix is not that of the screen.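 How the source made its calls: active means inhibition at or above 60%; inconclusive means inhibition from 0% up to below 60%; inactive means no inhibition observed.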

A short description of this assay: qHTS Assay for Small Molecule Inhibitors of Mitochondrial Division or Activators of Mitochondrial Fusion: Hit Validation in Malachite Green Assay.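 On inhibition: plate controls were DMSO wells with GTPase for no effect and protein-free buffer wells for full effect.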 Particulars: purified GTPase, malachite green phosphate release, A650; hits give high values. The text has this: The budding yeast S. cerevisiae is a powerful system to study mitochondrial fusion. Unlike other organisms, yeast cells without functional mitochondrial DNA (mtDNA) can be propagated and studied as long as they maintain a mitochondrial compartment and are provided with a fermentable carbon source. When mitochondrial fusion is blocked in yeast, mitochondrial tubules rapidly fragment and division continues unopposed. Under conditions where fusion is compromised in mammalian cells, nearly identical changes in mitochondrial structure have been observed. Thus, these findings indicate that steady state mitochondrial structure in cells is a characteristic and specific indicator of fusion activity. Mounting evidence has pointed to a connection between mitochondrial dynamics and apoptosis in mammalian cells. These studies indicate that in mammalian cells mitochondrial dynamics are more integrated into cellular processes than in yeast cells and have evolved not only to distribute the organelle but also to aid in the regulation of cellular homeostasis. Mitochondrial fusion proteins attenuate apoptosis by inhibiting the release of cytochrome c from mitochondria, in part by controlling cristae structures. Thus, small molecules that inhibit mitochondrial fusion may promote apoptosis and potentially act as novel chemotherapeutics and stimulation of apoptosis has become an attractive target of anti-cancer therapies. To identify inhibitors of mitochondrial division, we exploit the growth phenotypes of mitochondrial fusion-defective mutants. The temperature sensitive fusion alleles, such as fzo1-1 and mgm1-5, cause mitochondrial membranes to fragment in cells under non-permissive conditions and cells lose mtDNA, and are unable to grow in the presence of non-fermentable carbon source glycerol. Inhibiting mitochondrial division rescues growth. The hits were tested by the assay provider in a malachite green assay. NIH Chemical Genomics Center [NCGC] NIH Molecular Libraries Probe Production Centers Network [MLPCN] MLPCN Grant: MH081279 Assay Submitter (PI): Jodi M. Nunnari
Malachite Green Reagent Malachite Green carbinol base- Aldrich 229105 Ammonium molybdate - Sigma A7302 For 100 mL Malachite Green reagent in 1N HCl 16 mL conc. HCL + 32 mL H20 = 48 mL 4N HCl 34 mg malachite green base into 40 mL 1N HCl (10 mL 4N HCl + 30 mL H20) 1 g ammonium molybdate in 15 mL 4N HCl Mix Solutions together. Bring up to […] with H2O. Filter using a 0.2 um tissue culture filter unit (has plastic bottle attached) store at 4 masculine C. (Avoid Glassware/Plastics washed in detergent. Mix solutions in 50 mL conical vials.) For 20 uL reaction volume 1.0 uL Test Drug or DMSO: Added first to each well […]: 25 mM Hepes/Pipes pH 7.0 (H/P) 2.0 uL: 50 mM MgCl2 (final 5mM) 2.32 uL: 1 M NaCl (with contributing protein salt, Final = 150mM) 13.4 uL per reaction. Can be mixed in larger volume (Mini Master Mix) 1.6 uL: Protein 7.5 uM or Protein Freezing Buffer. (Final = 0.6uM) After Protein Added to mini Master Mix, 15ul Total Master Mix added to each well with drug. 4 uL: 500 uM GTP (Final = 100uM), Dilute with 25 mM H/P, store on ice. 20 uL Total Volume Make Master Mix: (Calculate desired reactions and add a few for multi-channel pipetting volume). Multiply the number of desired reactions by 13.4 uL for total Mini Master volume. Multiply the number of desired reactions by 1.6 uL for total Protein volume. Mix, and keep on ice until added to wells. Add 15 uL of Master Mix to each reaction well, incubate with drug for 10 min. For Positive (No Drug) controls add 15 uL Master Mix to wells with only 1 uL DMSO. Make PFB (Protein Freezing Buffer) (no Protein) Master Mix. Multiply the number of desired reactions by 13.4 uL for total Mini Master volume. Multiply the number of desired reactions by 1.6 uL for total PFB volume. Mix, and keep on ice until added to wells Add 10 uL of PFBMaster Mix to each Phosphate Standards well, and 15 uL to each negative control well with DMSO. […]
For orientation: qHTS replaces the single test concentration by a dilution series.
As for `COc1ccc(Br)cc1/C=C/C(=O)Nc1ccc(C)cc1`, the inhibition result was “inactive”.
Next, `C#CCOc1ccc(/C=C2\SC(=S)N(Cc3cccnc3)C2=O)cc1`: “inactive”; `CC1CCc2[nH]c3ccc(C(=O)N4CCCC(C(F)(F)F)C4)cc3c2C1` (stereo unspecified): “inactive”; `CCOC(=O)c1sc(NC(=O)c2ccncc2)c(C#N)c1C`: 104% (active).
As for `COc1cccc(NC(=O)CN(C)C(=O)c2sc3cc(Cl)ccc3c2Cl)c1`, the entry is “inactive”; as for `Nc1c(-c2ccccc2)c(CSc2nc3ccccc3[nH]2)nn1-c1ccc(Cl)cc1`, “inactive”.
As for `CC1CCc2nc3ccc(S(=O)(=O)N4CCC(C(=O)NCc5ccccc5Cl)CC4)cc3c(C(=O)O)c2C1` (stereo unspecified), the inhibition entry was “inactive”.
`Cc1ccc(C(=O)c2c(NC(=O)c3ccccc3C)sc(C)c2C)cc1`: the inhibition entry is “inactive”.
As for `CCOC(=O)c1sc(NC(=O)C2=COCCO2)c(C#N)c1C`, the figure is 100% (active).
As for `O=C(c1cc(S(=O)(=O)N2CCN(c3ccccc3)CC2)ccc1Cl)N1CCCCCCC1`, the entry is “inactive”; as for `COc1ccc(-c2cc(C(=O)OC(C)C(=O)Nc3c(C)n(C)n(-c4ccccc4)c3=O)c3ccccc3n2)cc1` (stereo unspecified), “inactive”; as for `CCSc1nnc(NC(=O)c2ccccc2C)s1`, “inactive”.
For the molecule `CN(C(=O)C(Cl)Cl)c1ccc(OC(=O)c2ccco2)cc1`, the inhibition result was “inactive”.
Next, `CC(=O)Nc1ccc(O)c(-c2nc3ccccc3s2)c1`: “inactive”; `Cc1occc1C(=O)NC1CCCCCCC1`: “inactive”; `Cc1ccc(C)c(NC(=O)c2ccccc2Sc2ccc([N+](=O)[O-])cc2Cl)c1`: “inactive”.
Next, `CCc1nnc(NC(=O)C2c3ccccc3Oc3ccccc32)s1`: “inactive”; `CC1=C(C)CC(C(=O)NNC(=O)c2csc3c2CCC(C(C)(C)C)C3)C(C(=O)O)C1` (stereo unspecified): “inactive”.
For `C=CCSc1nc(N)c(C#N)c(-c2ccc(C)cc2)c1C#N`, the inhibition entry was “inactive”.
`O=C(CCCN1C(=O)/C(=C/c2ccccc2)SC1=S)Nc1ccccc1O`: the inhibition result is “inactive”.
As for `CCOc1ccc(C(=O)CCN2CCCCC2)cc1`, the inhibition entry is “inactive”.
On to `CC(C)(C)c1ccc2c(c1)OC(C(=O)N/N=C\c1ccccn1)CO2` (stereo unspecified), for which the inhibition was 66% (active).
Next, `Cc1csc(NC(=O)C(C)Oc2ccc(Br)cc2)n1` (stereo unspecified): “inactive”; `CCOc1ccc(C(=O)Nc2c(C(N)=O)oc3ccccc23)cc1`: “inactive”.
Next, `COC(=O)c1cc2c(ccn2-c2ccc(F)cc2)n1Cc1ccc(OC(C)=O)cc1`: “inactive”; `COc1cc2c(c(OC)c1OC)-c1c(cc3c(c1O)OCO3)C[C@@H](C)[C@@H](C)C2`: “inactive”; `O=C(CN1CCN(c2ccccn2)CC1)Nc1ccccc1`: “inactive”.
As for `O=C1C=C(c2cccc(Cl)c2)C[C@@H](c2ccc3c(c2)OCO3)C1`, the entry is “inactive”; as for `Cc1cc2nc3s/c(=C/c4ccc(-c5ccccc5C(=O)O)o4)c(=O)n3c2cc1C`, 66.8% (active); as for `Cc1nc(CS(=O)(=O)c2ccc(Cl)cc2)cc(Sc2ccccc2Cl)n1`, “inactive”.
With `CCc1ccccc1NC(=O)/C(C#N)=C/c1ccc(Sc2ccccc2)o1`, the inhibition entry was “inactive”.
Next, `Cc1c(/C=N\NC(=O)C2COc3ccc(C(C)(C)C)cc3O2)c2ccccc2n1C` (stereo unspecified): “inactive”; `COc1ccc(-c2nnc(NC(=O)c3ccc(F)cc3)o2)cc1`: 63.4% (active); `CC(C)COc1ccc(S(=O)(=O)NNC(=O)c2cc3ccccc3o2)cc1`: “inactive”.
For `CCCCNC(=O)N1CCN(C(c2ccccc2)c2ccccc2)CC1`, the inhibition entry was “inactive”.
Next, `Cc1nc(CS(=O)(=O)c2ccccc2)cc(Sc2ccc(Cl)cc2Cl)n1`: “inactive”; `CC1=C(C(=O)OCc2ccccc2)C(/C=C/c2ccccc2)N2C(=O)CCSC2=N1` (stereo unspecified): “inactive”.
As for `CCOC(=O)c1ccc(NC(=S)N2CCSC2c2ccc(Cl)cc2)cc1` (stereo unspecified), the entry is “inactive”; as for `COc1ccc(/C=C/C(=O)N2CCCc3ccccc32)c(OC)c1`, “inactive”; as for `COc1cccc(-c2nnc(NC(=O)c3ccc4ncsc4c3)o2)c1`, “inactive”.
Next, `O=C(Nc1ccc(N2CCOCC2)c(S(=O)(=O)Nc2ccccc2Cl)c1)c1ccccc1`: “inactive”; `COc1cc2c(cc1NC(=O)CSc1nc3ccccc3[nH]1)oc1ccccc12`: “inactive”.
For the molecule `COC(=O)[C@@]12CCCCN1[C@H](c1ccc(-c3ccc(OC)cc3)c(OC)c1)[C@@H]1C(=O)N(C)C(=O)[C@@H]12`, the inhibition entry is “inactive”.
Take `COc1cc(OC)cc(-c2c(-c3cccs3)c3cc(-c4ccn[nH]4)ccc3n2C)c1`: the inhibition entry is “inactive”.
Next, `CCOC(=O)c1n[nH]n2c1nc(=O)c1ccccc12`: “inactive”.
Take `CN(C)c1cccc(NC(=O)c2ccco2)c1`: the inhibition entry was “inactive”.
For `CCOC(=O)c1c(NC(=O)C(C)OC(=O)C2=COCCO2)sc2c1CCCC2` (stereo unspecified), the inhibition entry was “inactive”.
Next, `CCOC(=O)c1c(NC(=O)c2ccccc2Cl)sc2c1CCc1ccccc1-2`: 102% (active); `CCCCSc1nnc(-c2ccc(C)cc2)c2ccccc12`: “inactive”.
As to `COc1ccc(Cl)cc1NC(=O)CN(C)C(=O)c1cc2c(F)cccc2s1`, the inhibition result is “inactive”.
Take `O=C(Nc1ccc(Cl)c(-c2nc3ccccc3[nH]2)c1)c1ccc2c(c1)OCO2`: the inhibition entry was “inactive”.
Next, `COc1ccc(-c2cc(=O)oc3c(C)c(OC(C)C(C)=O)ccc23)cc1` (stereo unspecified): “inactive”.
Next, `O=S(=O)(Nc1cccc2c1CCCC2)c1ccc(Cl)cc1`: “inactive”.
With `Oc1c(Cl)cc(Cl)c2cccnc12`, the inhibition was 86% (active).
Next, `COc1ccccc1N1CCN(C(=O)c2cc(=O)c3c(C)cc(C)cc3o2)CC1`: “inactive”; `CC(C)n1c(C(=O)OCC(=O)NCc2ccc3c(c2)OCO3)cc2sccc21`: “inactive”; `O=C(Nc1cccc(-c2nnc(-c3ccccc3)o2)c1)c1ccc(Br)o1`: “inactive”.
Next, `COc1cccc(C2=CC(=O)C[C@H](c3ccc(Cl)cc3)C2)c1`: “inactive”; `CCCc1c(C)nc2ccccc2c1SCCC#N`: 84.5% (active).
For the molecule `O=C(/C=C/c1ccc(Cl)cc1)N(c1ccccn1)C1CCCCC1`, the inhibition result is “inactive”.
Take `COc1c(C)cc(Br)cc1C(=O)Nc1cccc(NC(=O)c2ccco2)c1`: the inhibition result was “inactive”.
Next, `N#Cc1c(NC(=O)C2CC2)sc2c1CCCCC2`: “inactive”; `CC(/C=N/NC(=O)CSc1nnc(SCc2ccccc2)s1)=C\c1ccco1`: “inactive”; `CNc1ccc(Br)cc(C(=O)/C=C/c2ccc(OC)cc2OC)c1=O`: 90.1% (active).
As for `Cn1c(=O)c2c(nc(Oc3ccccc3Cl)n2C)n(C)c1=O`, the entry is “inactive”; as for `COc1ccc(-c2ccc(-c3nc4ccc(C)cn4c3NC3CCCCC3)cc2OC)cc1`, “inactive”.
